Results reported in PubChem BioAssay.
Records with an inconclusive call do not appear. Activity calls are given as the source filed them.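 The calls were made as follows, unless noted: active = normalized viability below 100% at a tested concentration; inactive = the rest.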

Assays:
[1] = stimulators of nuclear beta-catenin in C2C12, primary screen, imaging, WNT3A-conditioned medium, mouse C2C12, NPC library (AID 1117326; in the data active = nuclear beta-catenin stimulation mostly above about 4.2%, no sharp cut-off; inactive = mostly below about 10%); conditions: stronger effect = higher value
[2] = stimulators of insulin release from INS-1E, primary screen, cell-based, 5 mM glucose, NPC library (AID 1117329;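 active = compound raises insulin release from rat beta cells at 5 mM glucose, no numeric limit stated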); conditions: rat INS-1E insulin secretion, at 10 µM, stronger effect = higher value
[3] = growth inhibition of GSK3B-pretreated HCT116 cells – cell-based, CellTiter-Glo, 0.2 to 20 µM (AID 1117336;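 active = compounds lowering colon cancer cell viability after pretreatment blocking the GSK3B kinase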); conditions: HCT116 viability after GSK3B inhibitor, at 20 µM, stronger effect = higher value
[4] = inhibition of endothelial tube formation, primary screen, imaging, VEGF stimulated, CD31 staining, tube area, NPC library (AID 1117340;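 active = compound that reduces growth-factor-driven endothelial tube area in a mixed cell culture, no cutoff stated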); conditions: VEGF-stimulated ADSC/ECFC co-culture, at 10 µM, stronger effect = higher value
[5] = glucagon-like peptide 1 release enhancers, primary assay, NCI-H716 cell line, NPC library (AID 1117341;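 active = compound raises GLP1 secretion from the human gut endocrine cells, with no numeric limit stated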); conditions: NCI-H716 cells, at 10 µM, stronger effect = higher value
[6] = HCT116 colon cancer cell growth inhibition, primary screen, CellTiter-Glo luminescence, NPC library (AID 1117342;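 active = compounds that lower survival of HCT116 colon cancer cells in the luminescence readout, no numeric limit stated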); conditions: at 20 µM (top of the series)
[7] = CellTiter-Glo luminescent readout of SW480 viability loss, NPC library primary (AID 1117343;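 active = compounds that lower viability of the colon cancer cells in the luminescence readout, with no numeric limit stated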); conditions: CellTiter-Glo luminescence; at 20 µM (top of the series) unless noted
[8] = decreased DLD-1 cellular survival, CellTiter-Glo luminescent readout, NPC compound collection, primary HTS (AID 1117346;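 active = compounds that lower survival of DLD-1 colon cancer cells in the luminescence readout, no cutoff given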); conditions: DLD-1 viability, CellTiter-Glo luminescence; at 20 µM (top of the series)
[9] = growth inhibition of DIPG glioma cells, dose response, cell-based, SU-DIPG-XVII, MIPE5.0, CellTiter-Glo, qHTS (AID 1347060; cut-off not given, nearly all actives have AC50 up to about 26 µM;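 as to AC50: cells exposed to compound for 48 hours before viability readout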); conditions: SU-DIPG-XVII viability, CellTiter-Glo ATP luminescence
[10] = growth inhibition of DIPG glioma cells, dose response, cell-based, SU-DIPG-XIII, MIPE4.0, CellTiter-Glo, qHTS (AID 1347061; cut-off not given, nearly all actives have AC50 up to about 37 µM;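 also: cells exposed to compound for 48 hours before readout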); conditions: SU-DIPG-XIII viability, CellTiter-Glo ATP luminescence
[11] = growth inhibition of DIPG glioma cells, dose response, cell-based, JHH-DIPG-1, MIPE4.0, CellTiter-Glo, qHTS (AID 1347062; cut-off not given, nearly all actives have AC50 up to about 27 µM;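 as to AC50: cells exposed to compound for two days before readout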); conditions: JHH-DIPG-1 viability, CellTiter-Glo ATP luminescence
[12] = SU-DIPG-VI glioma cell viability, MIPE4.0 library, CellTiter-Glo luminescence, qHTS (AID 1347066; cut-off not given, nearly all actives have AC50 up to about 30 µM;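 also: cells exposed to compound for 48 hours before readout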); conditions: CellTiter-Glo ATP luminescence
[13] = system: Aerobactin synthetase IucA (Klebsiella pneumoniae); assay: IucA aerobactin synthetase inhibitors, biochemical, Tocris library, absorbance (AID 1345561; call rule not given here;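 also: 100% = enzyme without compound and 0% = no enzyme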); conditions: purified IucA enzyme assay, absorbance (OD) read-out; stronger effect = lower value;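 tested at 8 µM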
[14] = sensitizers of A549 cells to miR-34 induction, primary screen, imaging, A549 dox-inducible miR-34, nuclei and caspase counts (AID 1347080;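 active = compounds whose cell count with miR-34 switched on is under 0.7 times the count with it off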); conditions: A549 miR-34 inducible, Hoechst nuclei count, 48 h
[15] = viability rescue of complex I mutant cybrids, primary screen, cell-based, galactose medium, ATP luminescence (AID 1645843;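 active = z-score of at least 1.8 in each of two replicates, scored against plate mean and spread of sample wells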;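 also: positive z means more ATP and so rescue of galactose-driven cybrid death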); conditions: complex I mutant cybrid cells, 72 h, stronger effect = higher value
[16] = viability loss in pontine glioma line – cell-based, SU-DIPG-XXV, MIPE5.0, CellTiter-Glo, qHTS, dose response (AID 1347065; cut-off not given, nearly all actives have AC50 up to about 26 µM;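 also: cells exposed to compound for 48 hours before ATP readout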); conditions: CellTiter-Glo ATP luminescence
[17] = SU-DIPG-XXV glioma cell viability, MIPE5.0 library, qHTS (AID 1347068; cut-off not given, nearly all actives have IC50 up to about 30 µM;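 also: cells exposed to compound for 48 hours before viability readout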)
[18] = ovarian cancer cell viability with rucaparib, profiling panel, oncology-focused library, rucaparib conditional (AID 1508598); conditions: patient-derived ovarian cancer cells, CellTiter-Glo viability, 144 h, stronger effect = lower value

CC(=O)SC[C@@H](C)C(=O)N1CCC[C@H]1C(=O)N[C@@H](Cc1ccccc1)C(=O)O
-1.6%: nuclear beta-catenin stimulation ([1]; stimulation, at 2 µM)
inactive: nuclear beta-catenin stimulation ([1]; at 10 µM) -0.2% | insulin secretion stimulation [2] 0% | viability decrease [3] -13.4% | tube area decrease [4] 7.4% | GLP1 secretion stimulation [5] 0.3% | inhibition of viability [6] 2.4% | viability decrease (inhibition) [7] -15.3% | viability decrease (inhibition) [8] -1.4% | outcome [9] | outcome [10] | outcome [11] | outcome [12]

CC(C)OC(=O)c1cc2c(OCC(O)CNC(C)(C)C)cccc2[nH]1 (stereo not given)
inactive: nuclear beta-catenin stimulation ([1]; at 10 µM) 0.4% | insulin secretion stimulation [2] 13.3% | viability decrease [3] 9.2% | tube area decrease [4] 1.9% | GLP1 secretion stimulation [5] 4.8% | viability decrease (inhibition) [8] 7.6% | remaining activity [13] 116% | fold change ([14]; stronger effect = lower value, cell number ratio, induced over uninduced) 0.915 | z-score [15] -0.48
0.769: fold change ([14]; measured here: relative caspase fold change +Dox/-Dox)
5.8%: nuclear beta-catenin stimulation ([1]; stimulation, at 2 µM)
active: inhibition of viability [6] 40.5% | viability decrease (inhibition) [7] 58.6%
9290: cell count ([14]; measured here: total cells with miR-34 induction, stronger effect = lower value)
10200: cell count ([14]; measured here: total cells without miR-34 induction)

CC(C)C[C@H](NC(=O)[C@H](Cc1ccccc1)NC(=O)c1cnccn1)B(O)O
137%: nuclear beta-catenin stimulation ([1]; stimulation, at 2 µM)
active: nuclear beta-catenin stimulation ([1]; at 10 µM) 132% | viability decrease [3] 99% | tube area decrease [4] 107% | inhibition of viability [6] 100% | viability decrease (inhibition) [7] 132% | viability decrease (inhibition) [8] 95.4% | AC50 [9] 20.9 nM | AC50 [10] 2090 nM | AC50 [11] 20.9 nM | AC50 [16] 6.62 nM | AC50 [12] 26.4 nM | IC50 [17] 26.3 nM | viability ([18]; at 0.000305 µM, OCI-P5x cells, with rucaparib 20 µM, 100% = cells with rucaparib alone) 85.1% | viability ([18]; at 0.000305 µM, OCI-P5x cells, without rucaparib) 23.5% | viability ([18]; at 0.00122 µM, OCI-P5x cells, with rucaparib 20 µM, 100% = cells with rucaparib alone) 85.3% | viability ([18]; at 0.00122 µM, OCI-P5x cells, without rucaparib) 28.3% | viability ([18]; at 0.00488 µM, OCI-P5x cells, without rucaparib) 94.3% | viability ([18]; at 0.0195 µM, OCI-C5x cells, with rucaparib 10 µM, 100% = cells with rucaparib alone) 38.9% | viability ([18]; at 0.0195 µM, OCI-C5x cells, without rucaparib) 15.9% | viability ([18]; at 0.0195 µM, OCI-P5x cells, with rucaparib 20 µM, 100% = cells with rucaparib alone) 5.88% | viability ([18]; at 0.0195 µM, OCI-P5x cells, without rucaparib) 1.5% | viability ([18]; at 0.0781 µM, OCI-C5x cells, with rucaparib 10 µM, 100% = cells with rucaparib alone) 2.87% | viability ([18]; at 0.0781 µM, OCI-C5x cells, without rucaparib) 2.36% | viability ([18]; at 0.0781 µM, OCI-P5x cells, with rucaparib 20 µM, 100% = cells with rucaparib alone) 1.94% | viability ([18]; at 0.0781 µM, OCI-P5x cells, without rucaparib) 1.08% | viability ([18]; at 0.313 µM, OCI-C5x cells, with rucaparib 10 µM, 100% = cells with rucaparib alone) 2.19% | viability ([18]; at 0.313 µM, OCI-C5x cells, without rucaparib) 1.67% | viability ([18]; at 0.313 µM, OCI-P5x cells, with rucaparib 20 µM, 100% = cells with rucaparib alone) 1.91% | viability ([18]; at 0.313 µM, OCI-P5x cells, without rucaparib) 0.96% | viability ([18]; at 1.25 µM, OCI-C5x cells, with rucaparib 10 µM, 100% = cells with rucaparib alone) 1.59% | viability ([18]; at 1.25 µM, OCI-C5x cells, without rucaparib) 1.6% | viability ([18]; at 1.25 µM, OCI-P5x cells, with rucaparib 20 µM, 100% = cells with rucaparib alone) 1.8% | viability ([18]; at 1.25 µM, OCI-P5x cells, without rucaparib) 0.86% | viability ([18]; at 5 µM, OCI-C5x cells, with rucaparib 10 µM, 100% = cells with rucaparib alone) 1.34% | viability ([18]; at 5 µM, OCI-C5x cells, without rucaparib) 1.65% | viability ([18]; at 5 µM, OCI-P5x cells, with rucaparib 20 µM, 100% = cells with rucaparib alone) 1.02% | viability ([18]; at 5 µM, OCI-P5x cells, without rucaparib) 0.609%
inactive: insulin secretion stimulation [2] 2.1% | GLP1 secretion stimulation [5] 1.6% | viability ([18]; at 0.000305 µM, OCI-C5x cells, with rucaparib 10 µM, 100% = cells with rucaparib alone) 114% | viability ([18]; at 0.000305 µM, OCI-C5x cells, without rucaparib) 117% | viability ([18]; at 0.00122 µM, OCI-C5x cells, with rucaparib 10 µM, 100% = cells with rucaparib alone) 114% | viability ([18]; at 0.00122 µM, OCI-C5x cells, without rucaparib) 113% | viability ([18]; at 0.00488 µM, OCI-C5x cells, with rucaparib 10 µM, 100% = cells with rucaparib alone) 119% | viability ([18]; at 0.00488 µM, OCI-C5x cells, without rucaparib) 115% | viability ([18]; at 0.00488 µM, OCI-P5x cells, with rucaparib 20 µM, 100% = cells with rucaparib alone) 102%
